# Screens (PubChem)
# HCMV antiviral: inhibitors of human cytomegalovirus | AID 1259415 | HFF cells, HCMV-luciferase reporter, 72 h; stronger effect = lower value | 4.5% of 410,000 active | activity change, negative = inhibition, % at 57.5 µM; in the data active = activity change below about -60%; inconclusive = no clear call, values can overlap the other calls; inactive = above about -39%
#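 Compounds were evaluated in HFFs infected with an HCMV luciferase reporter virus (MOI 1 PFU/cell). Luciferase in lysates collected 72 h post infection served as the replication measure.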
# Sm TGR block: S. mansoni TGR enzyme inhibition; Q962Y6; purified TGR, DTNB reduction, TNB absorbance 405 nm; Potency, µM (titrated, usually from 114 µM), without a hit: at the top dose activity change, negative = inhibition, most hits filed as inhibitors; 3% of 360,000 active; also: potency is read from the fitted curve at half-maximal effect; nearly all actives have a fitted effect of over 60% in size
#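 TGR 20 nM + NADPH 100 uM (dispensed conc.), cpd preinc 15 min RT; start with NADPH (500 uM addition) then DTNB (15 mM addition). Kinetic TNB absorbance, 405 nm filter. Four-parameter Hill fit across titration.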
# FBPA Giardia inh: inhibitors of Giardia lamblia fructose-1,6-bisphosphate aldolase; purified Giardia FBPA; Potency, µM (titrated, usually from 59.6 µM), for the others: top-dose activity, negative = inhibition, hits mostly inhibitors; 0.71% of 290,000 active; AID 2451; also: potency is read from the fitted curve at half-maximal effect; nearly all actives have a fitted effect of over 55% in size
# Target sequence (A8B2U2 whole entry, looked up): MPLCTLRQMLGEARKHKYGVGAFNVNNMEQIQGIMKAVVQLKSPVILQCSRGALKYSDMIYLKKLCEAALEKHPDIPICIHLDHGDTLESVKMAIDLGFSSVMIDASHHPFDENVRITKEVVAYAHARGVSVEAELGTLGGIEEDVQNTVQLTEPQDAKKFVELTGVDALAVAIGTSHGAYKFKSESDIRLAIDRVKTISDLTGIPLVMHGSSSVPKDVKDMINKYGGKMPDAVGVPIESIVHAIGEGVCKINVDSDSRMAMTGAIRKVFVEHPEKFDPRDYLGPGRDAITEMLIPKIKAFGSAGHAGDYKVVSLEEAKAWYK
#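 40 nM FBPA preincubated 10 min at RT with compound (up to 57.5 uM final), then substrate plus GAPDH/TPI/NAD/arsenate coupling and diaphorase/resazurin added. Fluorescence read after 20 min at RT, 525/598 nm.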
# Pf growth 96h: P. falciparum growth inhibition at 96 hour, primary screen for plastid delayed-death inhibitors | P. falciparum luciferase reporter growth, 96 h | Potency, µM (series often up to 28.7 µM), inactives show top-dose activity change, negative = inhibition, usual class: inhibitors | 6.9% of 320,000 active; also: potency is read from the fitted curve at half-maximal effect
#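 Luminescence readout: decreased luciferase signal marks inhibited growth of reporter-expressing P. falciparum in infected red cells (2% hematocrit, 0.05% parasitemia final), exposed to compound two generations (96 h, 37 C, 5% CO2).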
# Pf growth 48h: P. falciparum growth inhibition at 48 hours (one generation) | P. falciparum luciferase growth in erythrocytes, 48 h | Potency, µM (series often up to 28.7 µM), for the others: top-dose activity change, negative = inhibition, actives largely listed as inhibitors | 5.9% of 310,000 active | AID 504832; also: potency is read from the fitted curve at half-maximal effect
#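 A one-generation exposure of luciferase-tagged malaria parasites in RPMI 1640/Albumax erythrocyte culture, 37 C and 5% CO2. Inhibition is inferred from decreased luminescence after adding detection reagent.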
# The depositor's hits bear a star; ? = inconclusive; . = no result given; [ ] = dose if it differs, or a comment. Only some compounds are listed: those with a hit (about 14% of all), similar ones and a draw of the others. Unless noted, calls follow the shape of the dose curve; as a rule, active = well fitted curve in the direction sought with a large enough effect; inconclusive = small, poorly fitted or top-dose-only effect, or another doubt; inactive = no such curve, though single readings can be large; an effect the other way counts as inactive or inconclusive. % is scaled to controls: 0 for no effect and ±100 for the full control effect.
SMILES,HCMV antiviral,Sm TGR block,FBPA Giardia inh,Pf growth 96h,Pf growth 48h
OC(c1cc(-c2ccc(Cl)cc2)nc2ccccc12)C1CCCCN1 (centres undefined),4,1%,3%,0.052µM*,0.037µM*
COc1ccc(S(=O)(=O)n2nc(OC(=O)c3ccccc3Br)cc2N)cc1,39,?,-2%,200%,-1%
O=C(CN(C(=O)CSc1nnc(COc2ccccc2)o1)c1ccc(F)cc1)NC1CCCCC1,-15,-2%,-1%,?,12µM*
O=C1Cc2ccccc2Sc2ccccc21,-29,8%,0%,41%,50%
O=C(NCC1CCCO1)C(c1ccncc1)N(Cc1cccs1)C(=O)Cn1nnc(-c2ccc(F)cc2)n1 (centres undefined),5,11%,-2%,?,1%
COC(=O)c1cc2sc(Cl)cc2n1CC(=O)Nc1ccc(OC)c(OC)c1OC,-32,0%,-2%,21%,0.41µM*
C=C1SC(=Nc2c(C)cc(C)cc2C)N(C(=O)c2sc3ccccc3c2Cl)C12CCCCC2,-35,-1%,4%,1.7µM*,?
CC(=NCc1ccco1)c1c(O)n(-c2ccc(Cl)cc2)c(=O)[nH]c1=O,?,85%,3%,?,?
S=c1[nH]cnc2scc(-c3ccc(Br)cc3)c12,-87*,-1%,0%,?,?
O=S1(=O)c2ccccc2N(Cc2ccccc2F)c2ccccc21,-6,-10%,.,.,.
COC(=O)C1=CN(c2cc(C)cc(C)c2)C=C(C(=O)OC)C1c1cccc(F)c1,7,0%,-4%,?,12µM*
Cc1cccc(NC(=O)c2ccc([N+](=O)[O-])o2)c1C,-14,6%,-11%,-11%,15%
Nc1nonc1C(=O)NCCNCc1cccc(Cl)c1Cl,-3,-18%,.,.,.
COc1ccc(/C=C/c2ccccc2)cc1C1C2C=CCCC2(C)C(=O)N1Cc1ccccc1 (centres undefined),.,.,2%,.,.
COc1ccc(CNC(=O)CN2C(=O)NC(Cc3ccccc3)(c3ccccc3)C2=O)cc1OC (centres undefined),-6,-8%,.,15µM*,?
CCOc1ccc(/C=C2\SC(=S)N(CCC(=O)O)C2=O)cc1,-64*,28%,26%,-5%,?
COc1ccccc1C(=O)NNC(=O)c1cccc(O)c1,113,15%,-18%,6.6µM*,163%
Cc1cccc(OCC(=O)Nc2nnc(S(=O)(=O)N3CCCCCC3)s2)c1,8,-10%,0%,12µM*,33%
CN1CCN(C(=O)c2cnc(Cc3c[nH]c4ccccc34)c(I)c2)CC1,-18,.,.,.,.
CCc1ccc(C2CC(=O)N(c3cccc(C(F)(F)F)c3)C3=C2C(=O)OC3)cc1 (centres undefined),18,1%,.,.,.
COc1cccc(-c2nc(Cn3c(=O)cc(C)c4c(C)nn(-c5ccccc5)c43)c(C)o2)c1OC,-2,6%,.,.,.
CCOC(=O)N1CCc2c(sc(NCc3ccc(OC)c(OC)c3OC)c2C(=O)Nc2ccc(OC)cc2OC)C1,-80*,-29%,.,.,.
COc1ccc(-c2noc(N3CCC(C(=O)N4CCN(c5cccc(C)c5C)CC4)CC3)n2)cc1,-29,0%,.,.,.
CCN(CC(=O)NC(C)(C)C)C(=O)CCl,?,50µM*,0%,?,12µM*
O=C(CCC(=O)c1ccc(Oc2ccccc2)cc1)Nc1cccc(Cl)c1,14,-3%,0%,5.9µM*,10%
SMILES,HCMV antiviral,Sm TGR block,FBPA Giardia inh,Pf growth 96h,Pf growth 48h
NC(=O)C1C(=O)c2ccccc2C1(C[N+](=O)[O-])c1ccccc1 (centres undefined),-101*,.,.,.,.
CCCNC(=O)COc1coc(CN2CCN(c3ccccc3OC)CC2)cc1=O,7,-2%,.,?,-3%
COc1ccc(Cn2c(C3CC3)nc3ccc(NC(=O)C4CC4)cc3c2=O)cc1,5,-3%,-3%,-11%,233%
CO/N=C/c1ccc(N2CCN(C(=O)c3ccc(F)cc3)CC2)c([N+](=O)[O-])c1,-29,-7%,-18%,?,?
O=[N+]([O-])c1cc2c(cc1/C=N/Nc1nc(N3CCCC3)nc(N3CCCC3)n1)OCO2,-22,1%,-9%,1%,13%
O=C(O)C1CCN(C(=O)c2ccccc2N2C(=O)[C@@H]3Cc4c([nH]c5ccccc45)C(c4cccc(Cl)c4)N3C2=O)CC1 (some centres undefined),-38,-26%,18%,9.3µM*,?
CCc1cc(=O)oc2c3c(cc(OCC(=O)NC4CC4)c12)OC(C)(C)CC3,-10,5%,16%,4.1µM*,?
COc1cccc(C(=O)Nc2ccc(Oc3cccc(C(F)(F)F)c3)nc2)c1,-74*,0%,-13%,?,9.3µM*
Cc1ccc(NC(=O)c2ccc([N+](=O)[O-])o2)cc1C,?,?,-24%,36%,?
CCCCCCCC(=O)Nc1cc(C(=O)NCCC)ccc1N1CCC2(CC1)CC(c1ccccc1)=NO2,-3,0%,12%,7.4µM*,?
O=Cc1cccc(Oc2ncccn2)c1,42,3%,0%,-39%,-11%
COc1cccc(C2C(C#N)=C(N)Oc3cc(C)n(Cc4ccco4)c(=O)c32)c1 (centres undefined),-27,?,?,-17%,4%
FC(F)(F)c1nc2ccccc2n2c(-c3ccc(Cl)cc3)nnc12,-106*,5%,6%,-3%,-13%
CC(=O)Nc1ccc2c(c1)Cc1cc(N3C(=O)C=CC3=O)ccc1-2,-66*,.,.,.,.
CCOC(=O)c1cc(-c2ccc(C)cc2)n(CC(=O)Nc2ccccc2F)c1C,-82*,5%,.,.,.
CCN(CC)c1cc(C)c2cc(NC(=O)c3cccc(OC)c3OC)ccc2n1,?,-1%,.,.,.
Cc1nc2c(-c3ccccc3)c(C)nn2c(C)c1CCC(=O)NCc1ccc(F)cc1,4,6%,.,.,.
CSc1nc(N(CCO)CCO)c2sc3nc(-c4ccco4)c4c(c3c2n1)CCC4,-6,2.5µM*,?,0%,?
O=C(NCC1CCCO1)C1CCN(S(=O)(=O)c2ccc(Br)cc2)CC1 (centres undefined),31,-3%,.,4%,1%
CN(C(=O)c1ccc(Br)o1)C1CCCCC1,-9,-20%,-7%,?,41%
Cc1ccccc1-c1cncnc1NCCN1CCOCC1,.,.,-6%,.,.
CCCCc1cc(=O)oc2cc(C)cc(OCC(=O)NCc3ccncc3)c12,0,0%,-1%,2.3µM*,?
CC(OC(=O)CCNS(=O)(=O)c1ccccc1)C(=O)Nc1ccc(S(=O)(=O)N2CCCCC2)cc1 (centres undefined),-1,.,.,.,.
